Measurements as given in PubChem BioAssay (Tox21).
Results filed as inconclusive are left out. Calls of active or inactive are those of the source. Unless noted, calls come from the whole dose curve; as a rule, active = well fitted curve in the direction sought with a large enough effect in the repeat runs; inconclusive = weak or mixed curves; inactive = no such curve, though single readings can be large; an effect the other way counts as inactive or inconclusive.

Tests used:
[1] = qHTS assay to identify small molecule antagonists of the estrogen receptor alpha (ER-alpha) signaling pathway using the BG1 cell line in the presence of 0.1 nM 17-beta-estradiol - cell viability counter screen (AID 1259241); note: nearly all actives have a fitted effect of over 40% in size
Summary of the method: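 Measures cytotoxicity alongside the ER-alpha antagonist readout: VM7Luc4E2 cells, charcoal-stripped serum, 0.1 nM 17beta-estradiol final, 22 hr compound incubation at 37C, CellTiter-Fluor fluorescence.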

[2] = qHTS assay to identify small molecule antagonists of the androgen receptor (AR) signaling pathway using the MDA cell line in the presence of 0.5 nM R1881 - cell viability counter screen (AID 1259242); note: nearly all actives have a fitted effect of over 45% in size
Summary of the method: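 qHTS format. MDA-kb2 (MMTV-luc, AR/GR responsive) + cpd + 0.5 nM R1881 final, 16 hr 37C/0% CO2 → CellTiter-Fluor 30 min → fluorescence intensity.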

[3] = molecular target: Estrogen receptor (Homo sapiens) (UniProt P03372); test: qHTS assay to identify small molecule antagonists of the estrogen receptor alpha (ER-alpha) signaling pathway using the BG1 cell line in the presence of 0.1 nM 17-beta-estradiol (AID 1259244); note: nearly all actives have a fitted effect of over 50% in size; note: potency is the fitted concentration of half-maximal effect
Summary of the method: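 Reporter is a stably transfected luciferase under four estrogen responsive elements in VM7Luc4E2 cells expressing native full-length ER-alpha; inhibition of 0.1 nM (final) 17beta-estradiol-driven signal over 22 h is read by luminescence.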

[4] = qHTS assay to identify small molecule phospholipidosis (PLD) inducers (AID 1259344; active = well fitted curve in the direction sought with a large enough effect; an effect the other way counts as inactive or inconclusive)
Summary of the method: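 Accumulated phospholipid, stained red by LipidTOX during 24 h compound treatment of HepG2 cells at 37 C, is quantified from images as pit number and intensity, normalised per cell using Hoechst-stained nuclei.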

[5] = qHTS assay to identify small molecule HDAC inhibitors (AID 1259364);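 note: wild-type HCT-116 cells with endogenous class I/II HDAC activity; top concentration of the series differs between compounds; nearly all actives have a fitted effect of over 45% in size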
Summary of the method: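 Quantitative high-throughput format: overnight-seeded HCT-116 cells got compounds for 2 hr at 37C; HDAC-Glo I/II reagent added, 30 min RT, luminescence measured.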

[6] = qHTS assay to identify small molecule HDAC inhibitors - cell viability counter screen (AID 1259365); note: series mostly up to about 92 µM; nearly all actives have a fitted effect of over 50% in size
Summary of the method: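 Following a 2hr exposure of overnight-plated wild-type HCT-116 cells to DMSO-delivered compounds, CellTiter-Glo was added and luminescence recorded after 30min at room temperature.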

[7] = qHTS assay to identify small molecule antagonists of the sonic hedgehog signaling (Shh) pathway - cell viability counter screen (AID 1259367); note: nearly all actives have a fitted effect of over 55% in size; note: potency is the fitted concentration of half-maximal effect
Summary of the method: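 CellTiter-Fluor signal in conditioned medium-stimulated 3T3 Gli1-Luc cells, 23 hr compound exposure, 37C.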

[8] = qHTS assay to identify small molecule agonists of the sonic hedgehog signaling (Shh) pathway (AID 1259368; calls by dose curve;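 note: NIH/3T3-derived 3T3Gli1-Luc cells carrying a stable Gli1-driven firefly luciferase reporter; series mostly up to about 92 µM; nearly all actives have a fitted effect of over 15% in size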)
Summary of the method: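 Quantitative high-throughput format using a Gli1-driven firefly luciferase reporter line derived from NIH/3T3 cells. After a 24 hr compound treatment at 37 C and 5% CO2, luminescence reported Gli1 response element activity.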

[9] = molecular target: Androgen receptor (Homo sapiens) (UniProt P10275); test: qHTS assay to identify small molecule antagonists of the androgen receptor (AR) signaling pathway using the MDA cell line in the presence of 0.5 nM R1881 (AID 1259243); note: nearly all actives have a fitted effect of over 50% in size; note: potency is the fitted concentration of half-maximal effect
Summary of the method: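 Antagonist mode quantitative HTS in MDA-kb2 MMTV-luciferase cells, agonist R1881 at 0.5 nM final, 16 hr exposure at 37C and 0% CO2, luminescent detection.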

[10] = qHTS assay to identify small molecule agonists of the sonic hedgehog signaling (Shh) pathway - cell viability counter screen (AID 1259366); note: nearly all actives have a fitted effect of over 50% in size; note: potency is the fitted concentration of half-maximal effect
Summary of the method: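 After a 4hr attachment at 37C, NIH/3T3 cells bearing an integrated Gli1-driven luciferase reporter were dosed with compounds. Treatment lasted 24hr, with the final hour including CellTiter-Fluor for a fluorescence viability measurement.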

Measured: Potency

Chain of Androgen receptor (Homo sapiens) (P10275 whole entry, looked up): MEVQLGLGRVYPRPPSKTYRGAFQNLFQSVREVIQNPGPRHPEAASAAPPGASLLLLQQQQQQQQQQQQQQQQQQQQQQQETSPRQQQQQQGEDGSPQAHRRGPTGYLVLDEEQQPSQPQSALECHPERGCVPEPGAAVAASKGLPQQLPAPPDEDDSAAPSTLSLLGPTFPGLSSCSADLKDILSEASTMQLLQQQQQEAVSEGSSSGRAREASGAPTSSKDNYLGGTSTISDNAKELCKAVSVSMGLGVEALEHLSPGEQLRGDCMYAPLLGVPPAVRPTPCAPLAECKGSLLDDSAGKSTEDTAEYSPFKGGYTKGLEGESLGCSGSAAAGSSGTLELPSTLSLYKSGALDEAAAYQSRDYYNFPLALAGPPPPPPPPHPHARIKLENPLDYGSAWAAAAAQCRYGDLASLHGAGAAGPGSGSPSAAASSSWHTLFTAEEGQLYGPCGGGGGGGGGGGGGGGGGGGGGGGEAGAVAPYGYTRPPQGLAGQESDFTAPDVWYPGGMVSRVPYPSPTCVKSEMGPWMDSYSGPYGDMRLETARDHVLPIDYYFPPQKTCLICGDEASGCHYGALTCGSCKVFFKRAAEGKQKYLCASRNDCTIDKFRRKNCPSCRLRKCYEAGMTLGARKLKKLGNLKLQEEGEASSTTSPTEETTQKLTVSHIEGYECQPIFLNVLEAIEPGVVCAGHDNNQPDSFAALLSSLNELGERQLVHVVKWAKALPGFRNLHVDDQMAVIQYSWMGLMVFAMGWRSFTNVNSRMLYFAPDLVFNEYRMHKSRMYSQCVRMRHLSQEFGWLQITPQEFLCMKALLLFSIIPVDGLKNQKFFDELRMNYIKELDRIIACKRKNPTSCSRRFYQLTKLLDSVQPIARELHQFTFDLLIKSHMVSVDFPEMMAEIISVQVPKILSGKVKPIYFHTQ
Chain of Estrogen receptor (Homo sapiens) (P03372 whole entry, looked up): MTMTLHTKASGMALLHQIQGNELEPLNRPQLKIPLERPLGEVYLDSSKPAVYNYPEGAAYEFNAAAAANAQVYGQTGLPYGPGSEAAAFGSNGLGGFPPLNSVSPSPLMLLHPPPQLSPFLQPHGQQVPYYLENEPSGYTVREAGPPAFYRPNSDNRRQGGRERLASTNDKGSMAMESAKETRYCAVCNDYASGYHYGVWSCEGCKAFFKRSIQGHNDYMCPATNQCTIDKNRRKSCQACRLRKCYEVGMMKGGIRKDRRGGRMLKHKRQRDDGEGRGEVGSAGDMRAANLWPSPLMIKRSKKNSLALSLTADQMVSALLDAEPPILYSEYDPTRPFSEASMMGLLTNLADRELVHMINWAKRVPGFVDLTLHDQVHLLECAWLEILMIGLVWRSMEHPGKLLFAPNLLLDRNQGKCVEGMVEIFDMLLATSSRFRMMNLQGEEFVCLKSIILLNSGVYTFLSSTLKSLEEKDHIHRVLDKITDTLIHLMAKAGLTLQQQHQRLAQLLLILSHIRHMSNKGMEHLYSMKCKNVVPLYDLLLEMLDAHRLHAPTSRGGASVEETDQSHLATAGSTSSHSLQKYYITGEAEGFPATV

CCOc1cc(N)c(Cl)cc1C(=O)NCC1CN(Cc2ccc(F)cc2)CCO1 (configuration not stated)
inactive: [1] | [2] | [3] | [4] | [5] | [6] | [7] | [8]

NCC1CCCC(CN)C1 (configuration not stated)
inactive: [1] | [2] | [9] | [5] | [6] | [10] | [7] | [8]

CCOC(=O)[C@@H](C)Oc1ccc(Oc2nc3ccc(Cl)cc3o2)cc1
inactive: [1] | [2] | [9] | [6] | [10] | [7] | [8]

COC(=O)c1cc(Cl)ccc1NS(=O)(=O)C(F)(F)F
inactive: [1] | [2] | [9] | [5] | [7] | [8]

CC(=O)[C@H]1CC[C@H]2[C@@H]3C=CC4=CC(=O)CC[C@@]4(C)[C@@H]3CC[C@]12C
inactive: [1] | [2] | [3] | [4] | [5] | [6] | [10] | [7]

CC(=O)OCC(=O)[C@@]12OC(C)(C)O[C@@H]1C[C@H]1[C@@H]3C[C@H](F)C4=CC(=O)C=C[C@]4(C)[C@@]3(F)[C@@H](O)C[C@@]12C
inactive: [1] | [2] | [3] | [4] | [5] | [6] | [7] | [8]

Nc1c(I)cc(I)c(C(=O)N(CCC(=O)O)c2ccccc2)c1I
inactive: [1] | [2] | [9] | [5] | [6] | [7]

CO/N=C1\CN(c2nc3c(cc2F)c(=O)c(C(=O)O)cn3C2CC2)CC1CN (configuration not stated)
inactive: [1] | [2] | [3] | [4] | [5] | [6] | [7] | [8]

Cc1ccc(Nc2nccc(N(C)c3ccc4c(C)n(C)nc4c3)n2)cc1S(N)(=O)=O
inactive: [1] | [2] | [5] | [6] | [7] | [8]
active: [9] 11.9 µM

CC1=NN(c2ccc(C(=O)O)cc2)C(=O)C1
inactive: [1] | [2] | [9] | [5] | [6] | [10] | [7] | [8]

CN1C(=O)CC(C)(c2ccccc2)C1=O (configuration not stated)
inactive: [1] | [2] | [3] | [4] | [5] | [6] | [7] | [8]

CCCCC1C(=O)N(c2ccccc2)N(c2ccc(O)cc2)C1=O (configuration not stated)
active: [9] 26.6 µM | [10] 13.3 µM | [7] 16.8 µM
inactive: [1] | [2] | [4] | [8]

CCCCC(=O)O[C@]1(C(=O)CO)CC[C@H]2[C@@H]3CCC4=CC(=O)CC[C@]4(C)[C@H]3[C@@H](O)C[C@@]21C
inactive: [1] | [2] | [3] | [4] | [5] | [6] | [7] | [8]

Cc1cc(O)c(C(C)C)cc1Cl
inactive: [1] | [2] | [3] | [4] | [5] | [6] | [10] | [7]

CCCCCC=CCC=CCCCCCCCC(=O)OCC
inactive: [1] | [2] | [3] | [4] | [5] | [6] | [10] | [7]

CC(CCc1ccc2c(c1)OCO2)NN (configuration not stated)
inactive: [1] | [2] | [3] | [4] | [5] | [6] | [10] | [7] | [8]

CCc1c2c(nc3ccc(OC(=O)N4CCC(N5CCCCC5)CC4)cc13)-c1cc3c(c(=O)n1C2)COC(=O)[C@]3(O)CC
active: [3] 23.7 µM
inactive: [1] | [2] | [4] | [5] | [6] | [7] | [8]

CC1(C)O[C@@H]2C[C@H]3[C@@H]4CCC5=CC(=O)C=C[C@]5(C)[C@H]4[C@@H](O)C[C@]3(C)[C@]2(C(=O)CO)O1
inactive: [1] | [2] | [3] | [4] | [5] | [6] | [7] | [8]

Cc1cc(O)c2c(O)c3c(O)cccc3cc2c1
inactive: [1] | [2] | [9] | [4] | [5] | [10] | [7] | [8]

COc1cc2[nH]c(=O)[nH]c(=O)c2cc1OC
inactive: [1] | [2] | [3] | [4] | [5] | [6] | [7] | [8]

CCCCCCCCSCCO
inactive: [1] | [2] | [9] | [5] | [6] | [10] | [7] | [8]

O=C1OCCN1/N=C/c1ccc([N+](=O)[O-])o1
inactive: [1] | [2] | [3] | [4] | [5] | [6] | [10] | [7] | [8]

O=C(O)C(Cc1cc(I)c(O)c(I)c1)c1ccccc1 (configuration not stated)
inactive: [1] | [2] | [3] | [4] | [5] | [6] | [10] | [7] | [8]

COC(=O)[C@@H]1CC2=CC(=O)CC[C@]2(C)[C@@]23O[C@@H]2C[C@@]2(C)[C@@H](CC[C@@]24CCC(=O)O4)[C@H]13
inactive: [1] | [2] | [3] | [4] | [5] | [6] | [10] | [7] | [8]

COc1ccc([C@@H]2Sc3ccccc3NC(=O)[C@@H]2O)cc1
inactive: [1] | [2] | [9] | [5] | [6] | [10] | [7] | [8]
